Reference: PubChem BioAssay (NCATS)
Where “and” joins values, the source holds several entries; their conditions need not be identical. Identical values can stand only once. Records with an inconclusive call do not appear. Calls of active or inactive are those of the source. Unless noted, the call rests on the fitted dose curve; in most records, active means well fitted curve in the direction sought with a large enough effect; inconclusive means small, poorly fitted or top-dose-only effect, or another doubt; inactive means no such curve, though single readings can be large; an effect the other way counts as inactive or inconclusive.

Tests used:
[1] = Cell Viability - H-4-II-E (AID 543); further: on the % scale 0 is the no-effect control and ±100 the full control effect; nearly all actives have a fitted effect of over 35% in size
Method in brief: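 Rat hepatoma H-4-II-E cells, 1500 per well, treated 40 h at 37 °C in complete medium. Cellular ATP read by CellTiter-Glo luminescence; AC50 from Hill fits of concentration-response.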

[2] = Cellular Toxicity (caspase-3) SHSY5Y (AID 657);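 further: cells exposed to compound for 16 hours at 37 °C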
Method in brief: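 qHTS, SH-SY5Y, 1500 cells/well, 5 h pre-incubation 37 °C; compound 16 h 37 °C; Caspase-Glo 3/7 1 h RT; luminescence. Norm.: DMSO = 0, 10 uM staurosporine = 100%. Hill fit → AC50.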

[3] = Cellular Toxicity (caspase-3) N2a (AID 665);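 further: compound exposure lasted 16 h at 37 °C before readout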
Method in brief: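 Mouse N2a neuroblastoma cells, 1500 per well, treated 16 h at 37 °C in complete medium; caspase-3/7 activity by Caspase-Glo luminescence after 1 h. Normalized to DMSO and 10 uM staurosporine; AC50 from Hill fits.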

[4] = Cellular Toxicity (caspase-3) Renal Proximal Tubule (AID 667);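 further: cells exposed to compound for 16 hours at 37 °C before detection; 0% = DMSO basal and 100% = 10 µM staurosporine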
Method in brief: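 AC50 derived by standard Hill fit of concentration-response data, normalized between DMSO basal and 10 uM staurosporine as 100% stimulation. Cells: primary rat kidney proximal tubule, 16 h treatment at 37 °C.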

[5] = Cell Viability - LYMP2-009 (AID 968);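 further: series mostly up to about 92 µM; 0% = DMSO alone and the full-kill end = tetraoctylammonium bromide at 92 µM; nearly all actives have a fitted effect of over 55% in size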
[6] = Cell Viability - LYMP2-023 (AID 975);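 further: cellular ATP measured by luciferase luminescence as viability proxy; series mostly up to about 92 µM; plate controls were DMSO only for no effect and 92 µM tetraoctylammonium bromide control for full effect; nearly all actives have a fitted effect of over 55% in size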
Method in brief: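 LYMP2-023 human lymphoblastoid cells, 2500/well, preincubated 5 hr at 37 C, then compound-treated 24 hr at 37 C in complete medium. CellTiter-Glo luminescence (ATP) after 30 min at room temperature; AC50 from Hill-equation fits; tetraoctylammonium bromide positive control.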

[7] = Cell Viability - LYMP2-022 (AID 987);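 further: 0% = DMSO alone and full effect = tetraoctylammonium bromide at 92 µM; nearly all actives have a fitted effect of over 55% in size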
Method in brief: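 LYMP2-022 lymphoblastoid cells (2500/well, complete medium) were treated with compounds for 24 hours at 37 C; intracellular ATP was then read by CellTiter-Glo luminescence after 30 min at room temperature. AC50 values were derived from Hill-equation fits.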

[8] = molecular target: Vitamin D3 receptor (Homo sapiens) (UniProt P11473); test: qHTS assay for small molecule antagonists of vitamin D receptor signaling (AID 588541; calls by dose curve;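 further: receptor activated by calcitriol during compound treatment; series mostly up to about 77 µM; on the % scale 0 is the no-effect control and ±100 the full control effect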)
Sequence of Vitamin D3 receptor (Homo sapiens) (P11473 whole entry, looked up): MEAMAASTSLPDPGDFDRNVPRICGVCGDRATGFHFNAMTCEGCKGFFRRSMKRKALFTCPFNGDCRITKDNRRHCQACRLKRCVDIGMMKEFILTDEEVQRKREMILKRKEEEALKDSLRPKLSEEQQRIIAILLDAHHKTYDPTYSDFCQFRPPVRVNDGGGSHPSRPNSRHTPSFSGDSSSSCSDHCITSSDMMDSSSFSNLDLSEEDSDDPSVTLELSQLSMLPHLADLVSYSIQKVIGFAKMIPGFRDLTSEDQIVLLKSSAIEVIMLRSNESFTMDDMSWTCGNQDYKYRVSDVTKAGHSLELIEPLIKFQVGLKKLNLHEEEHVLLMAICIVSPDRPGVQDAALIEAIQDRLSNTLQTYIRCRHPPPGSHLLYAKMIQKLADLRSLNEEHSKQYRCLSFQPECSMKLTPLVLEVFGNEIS
Method in brief: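 Antagonist-mode beta-lactamase reporter assay: HEK293T VDR-UAS-bla cells were exposed to titrated compound alongside 1-alpha,25-dihydroxyvitamin D3 at 3 nM final for 16 h. Values were normalized to the 50 nM agonist control and DMSO basal, with IC50 and efficacy from Hill equation fits.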

[9] = molecular target: Thyroid hormone receptor beta (Homo sapiens) (UniProt P10828); test: qHTS assay for small molecule agonists of thyroid hormone receptor beta signaling (AID 588545; calls by dose curve;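 further: 0% = DMSO only and 100% = 10 nM T3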)
Sequence of Thyroid hormone receptor beta (Homo sapiens) (P10828 whole entry, looked up): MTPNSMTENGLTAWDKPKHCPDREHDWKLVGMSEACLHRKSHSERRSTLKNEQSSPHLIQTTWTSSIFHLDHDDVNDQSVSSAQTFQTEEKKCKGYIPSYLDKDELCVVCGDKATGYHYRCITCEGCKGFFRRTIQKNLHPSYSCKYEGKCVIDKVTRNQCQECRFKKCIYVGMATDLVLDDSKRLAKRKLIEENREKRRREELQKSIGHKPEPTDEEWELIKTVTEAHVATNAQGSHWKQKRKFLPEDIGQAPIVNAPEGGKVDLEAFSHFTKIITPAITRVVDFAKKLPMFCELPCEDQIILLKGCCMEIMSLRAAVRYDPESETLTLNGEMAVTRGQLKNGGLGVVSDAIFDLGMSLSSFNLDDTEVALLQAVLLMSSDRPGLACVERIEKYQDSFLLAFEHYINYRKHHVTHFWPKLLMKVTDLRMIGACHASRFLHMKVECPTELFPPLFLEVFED
Method in brief: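 Beta-lactamase reporter activity under TR response element control is measured in HEK 293 cells after 18 hrs compound exposure. Signal is ratiometric CCF4 fluorescence, 460/530 nm.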

[10] = qHTS assay for small molecule disruptors of the mitochondrial membrane potential - 1 hr assay (AID 651754; calls by dose curve; further: nearly all actives have a fitted effect of over 35% in size; further: potency means the concentration at half of the fitted maximal effect)
Method in brief: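 HepG2 cells, attached overnight, were exposed to compound for 1 hr at 37C, then stained 30 min with a potentiometric dye. Ratio of red aggregate (590nm) to green monomer (535nm) fluorescence reports membrane potential; collapse shifts signal toward green.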

[11] = qHTS assay for small molecule disruptors of the mitochondrial membrane potential - 5 hr assay (AID 651755; calls by dose curve; further: nearly all actives have a fitted effect of over 40% in size; further: potency means the concentration at half of the fitted maximal effect)
Method in brief: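 HepG2, 2,000 cells/well, overnight attach; cpd or DMSO 5 hr, 37C/5% CO2; Mito-MPS 30 min 37C; fluor 490/535 + 540/590 nm.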

[12] = qHTS assay for environmental chemicals that activate the Aryl hydrocarbon Receptor (AhR) signaling pathway (AID 651777); conditions: 1A2-DRE human hepatoma cells, luciferase, 24 h; activation: hits give high values; further: nearly all actives have a fitted effect of over 15% in size; further: potency means the concentration at half of the fitted maximal effect; on activation: % of control where 0% means no effect
Method in brief: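 Stable CYP1A2 promoter/DRE-luciferase human hepatoma line treated 24 hr; One-Glo luminescence, 30 min RT.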

[13] = qHTS assay for small molecule agonists of the antioxidant response element (ARE) signaling pathway measured by Nrf2-dependant transcriptional activity - cell viability counter screen (AID 720653; active means well fitted curve in the direction sought with a large enough effect in the repeat runs; an effect the other way counts as inactive or inconclusive; further: on the % scale 0 is the no-effect control and ±100 the full control effect); conditions: ARE-bla HepG2 viability, CellTiter-Glo ATP luminescence, 16 h; hits give low values
Method in brief: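 Cytotoxicity counter screen: intracellular ATP quantified by CellTiter-Glo luminescence in the same ARE-bla HepG2 plates, after 16 h compound exposure and a 2 h beta-lactamase substrate step.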

[14] = Cell Viability - SK-N-SH (AID 435; calls by dose curve;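 further: potency means the concentration at half of the fitted maximal effect; compound exposure lasted 40 h at 37 °C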); conditions: SK-N-SH neuroblastoma cell viability qHTS
Method in brief: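 Luminescent ATP signal served as the viability read-out after 40 hours of compound treatment of human neuroblastoma SK-N-SH cells. Concentration-response data, scaled between DMSO and 100 uM tamoxifen, gave AC50 values by standard Hill modeling.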

[15] = Cell Viability - Renal Proximal Tubule (AID 545);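 further: 0% = DMSO only and -100% = 100 µM tamoxifen; nearly all actives have a fitted effect of over 40% in size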
Method in brief: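 Luminescent ATP signal (CellTiter-Glo) served as the viability read-out after 40 hr compound exposure of freshly isolated rat proximal tubule cells at 37 °C. Concentration-dependent ATP loss was fitted with the Hill equation to give AC50.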

[16] = qHTS assay for small molecule agonists of the antioxidant response element (ARE) signaling pathway measured by Nrf2-dependant transcriptional activity (AID 720636; active means well fitted curve in the direction sought with a large enough effect in the repeat runs; an effect the other way counts as inactive or inconclusive;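 further: HepG2 cells with an ARE-driven luciferase reporter; % of control where 0% means no effect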)
Method in brief: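 Reporter gene assay, HepG2 ARE-luc: 16 hr compound, 37 C, 5% CO2; read-out luciferase luminescence.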

[17] = qHTS assay for cell viability of HEK293 cells (AID 743288); conditions: ATP luminescence (CellTiter-Glo), 18 h, hits give low values; further: on the % scale 0 is the no-effect control and ±100 the full control effect; nearly all actives have a fitted effect of over 50% in size
Method in brief: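 HEK293 parental, 2,000 cells/well; ≥5 h pre-incubation 37 C; pintool compound addition; 18 h, 37 C; CellTiter-Glo 30 min RT; luminescence read.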

[18] = Cell Viability - LYMP2-015 (AID 971);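 further: 0% = DMSO only and full effect = 92 µM tetraoctylammonium bromide; nearly all actives have a fitted effect of over 55% in size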
Method in brief: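 LYMP2-015 human lymphoblastoid cells (2500/well) in complete medium, compound-treated 24 h at 37 C; viability read as cellular ATP by CellTiter-Glo luminescence after 30 min at room temperature. AC50 from Hill-equation fits of qHTS concentration-response data.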

Cc1ccc(N)cc1N
inactive: Potency [1] | outcome [2] | outcome [3] | outcome [4] | Potency [5] | Potency [6] | Potency [7] | outcome [8] | Potency [9] | max response [13] 0.265% and 5.03%
active: Potency [10] 23.7 µM | Potency [11] 29.8 µM | Potency [12] 44.7 µM

Cc1cc(-c2cc(C)c(N)c(C)c2)cc(C)c1N
inactive: Potency [14] > 92 µM | Potency [1] | outcome [15] | outcome [2] | outcome [4] | Potency [5] | Potency [7] | outcome [8] | Potency [9] | Potency [10] | Potency [11] | Potency [16] | max response [17] 7.5%
active: Potency [12] 10 µM

O=C(O)C(Cl)Br (stereo not given)
inactive: Potency [14] > 92 µM | Potency [1] | outcome [15] | outcome [2] | outcome [3] | outcome [4] | Potency [5] | Potency [18] | Potency [6] | Potency [7] | outcome [8] | Potency [10] | Potency [11] | activation [12] 0.968% | Potency [16] | max response [13] 3.95% | max response [17] 6.83%

CCCBr
inactive: Potency [14] > 92 µM | Potency [1] | outcome [15] | outcome [2] | outcome [3] | outcome [4] | Potency [18] | Potency [6] | Potency [7] | outcome [8] | Potency [9] | Potency [10] | Potency [11] | Potency [16]

BrC(Br)Br
inactive: Potency [14] > 92 µM | Potency [1] | outcome [15] | outcome [2] | outcome [3] | outcome [4] | Potency [18] | Potency [6] | Potency [7] | outcome [8] | Potency [9] | Potency [10] | Potency [11] | activation [12] 2.01% | Potency [16] | max response [13] -14.5% | max response [17] -3.11%
